Screen size: about 310,000 compounds; about 14,000 (4.5%) showed an effect of 50% or more. The effect is printed as a negative number. The full list was thinned out, with strong results kept by preference.
Target: human ether-à-go-go-related gene (hERG) potassium channel (human, UniProt Q12809)
Assay: primary screen, population patch clamp on CHO cells stably expressing hERG; higher = less effect of the substance
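Note: peak tail current of the secondary pulse compared with the same well before compound.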

Chain of human ether-à-go-go-related gene (hERG) potassium channel (Q12809 whole entry, looked up): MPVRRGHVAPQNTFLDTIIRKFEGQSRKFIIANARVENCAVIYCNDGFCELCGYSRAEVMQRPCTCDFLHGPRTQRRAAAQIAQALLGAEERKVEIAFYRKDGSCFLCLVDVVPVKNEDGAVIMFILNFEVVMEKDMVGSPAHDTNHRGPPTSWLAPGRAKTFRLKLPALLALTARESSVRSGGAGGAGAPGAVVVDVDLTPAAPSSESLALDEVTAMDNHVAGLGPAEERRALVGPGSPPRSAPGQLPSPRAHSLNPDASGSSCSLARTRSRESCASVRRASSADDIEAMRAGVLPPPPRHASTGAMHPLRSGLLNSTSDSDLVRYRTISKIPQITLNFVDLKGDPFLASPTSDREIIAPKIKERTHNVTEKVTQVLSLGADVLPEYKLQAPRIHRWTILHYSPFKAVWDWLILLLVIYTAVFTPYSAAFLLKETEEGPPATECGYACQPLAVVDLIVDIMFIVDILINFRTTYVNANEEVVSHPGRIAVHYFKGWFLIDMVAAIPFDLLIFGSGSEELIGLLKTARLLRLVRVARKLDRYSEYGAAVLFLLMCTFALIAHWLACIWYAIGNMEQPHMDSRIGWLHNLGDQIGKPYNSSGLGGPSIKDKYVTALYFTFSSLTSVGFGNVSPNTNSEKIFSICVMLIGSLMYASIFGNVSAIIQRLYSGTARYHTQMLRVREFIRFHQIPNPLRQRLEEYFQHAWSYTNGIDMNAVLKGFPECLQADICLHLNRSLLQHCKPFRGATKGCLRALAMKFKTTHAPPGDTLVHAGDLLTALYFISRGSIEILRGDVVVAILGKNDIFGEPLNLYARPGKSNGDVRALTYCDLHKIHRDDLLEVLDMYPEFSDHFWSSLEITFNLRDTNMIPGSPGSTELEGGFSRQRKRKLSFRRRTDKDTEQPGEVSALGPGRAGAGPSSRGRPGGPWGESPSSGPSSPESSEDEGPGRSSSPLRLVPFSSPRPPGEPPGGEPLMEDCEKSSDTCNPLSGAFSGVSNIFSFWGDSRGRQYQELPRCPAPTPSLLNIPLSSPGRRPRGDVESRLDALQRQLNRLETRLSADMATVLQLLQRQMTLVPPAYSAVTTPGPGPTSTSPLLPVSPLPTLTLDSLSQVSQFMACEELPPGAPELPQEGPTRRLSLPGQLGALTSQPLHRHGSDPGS

Row | SMILES | hERG current change (%, negative = inhibition) at 10uM [%]
1 | O=C(Nc1ccnn1C1CCN(C/C=C/c2ccccc2)CC1)C1CCCC1 | -73
2 | CN(CC1CCCN(CCc2ccc(Cl)cc2)C1)C(=O)c1ccoc1 (stereo not shown) | -85.7
3 | OCC1(Cc2ccccc2)CCCN(Cc2ccn[nH]2)C1 (stereo not shown) | -11.8
4 | COc1cccc(CNC(=O)CCC2CCCN(c3cc(C)nc(N4CCCC4)n3)C2)c1 (stereo not shown) | -75
5 | Cc1ccc(Oc2ccc(/C=N/O)cn2)cc1 | -1.45
6 | Cc1ccc(-n2c(=O)[nH]c3ncccc3c2=O)cc1 | 30.2
7 | Cc1cc(C)cc(N2CC(c3nc4ccccc4n3C)CC2=O)c1 (stereo not shown) | -10.8
8 | Cc1cc(NC(=O)COC(=O)c2n[nH]c3ccccc23)no1 | 8.9
9 | O=C(c1csc2c1CCCC2)N1CCN(c2ncccn2)CC1 | -25.1
10 | CCC(C)(C(=O)Nc1c(C)cccc1C)N(C)C(=O)c1ccc2ccccc2n1 (stereo not shown) | 8.52
11 | O=C(Nc1ccc2c(c1)OCO2)C(c1ccccc1)N1CCN(C(=O)c2ccco2)CC1 (stereo not shown) | -33.2
12 | Cc1ccc2c(c1)nnn2C1CCN(C(=O)NCc2ccccc2)CC1 | -76.7
13 | COc1ccccc1-n1c(=O)c2c3c(sc2n2c(SC(C)C)nnc12)CCC3 | -4.22
14 | COc1cccc(CCC(=O)N2CCC(n3nccc3NC(=O)C3CCOC3)CC2)c1 (stereo not shown) | 14.9
15 | O=C(/C=C/c1cccs1)N1CCN(c2ccccc2)CC1 | 1.88
16 | C=CCCC1(C)C(=O)N(c2ccccc2)c2ccccc21 (stereo not shown) | -3.56
17 | CCCNC(=O)c1ccccc1N1CCN(CCCCN2C(=O)C3CCCCN3C2=O)CC1.Cl.O (stereo not shown) | -33.5
18 | CCCCCCN1C2=NCCCN2c2ccccc21.Cl | -78.3
19 | COc1cccc(CNC(=O)CC2C(=O)NCCN2CCCc2ccccc2)c1 (stereo not shown) | -6.17
20 | Cc1ccc(N2CC(C(=O)Nc3nnc(SCCN4CCOCC4)s3)CC2=O)cc1C (stereo not shown) | 20.7
21 | CSc1cccc(CN2CCCC(CO)(Cc3cccc(Cl)c3)C2)c1 (stereo not shown) | -29
22 | O=C(Nc1cccnc1)Nc1ccc(F)c(Cl)c1 | -36.8
23 | Cc1ncc(CN2CCCC(C(=O)Nc3ccc(-c4cccc(F)c4)cc3)C2)s1 (stereo not shown) | 1.64
24 | CSCCCN1CC[C@@H](N2CCN(c3ccccc3F)CC2)[C@H](O)C1 | -36.8
25 | CCN(CC)S(=O)(=O)c1ccc(NC(=O)c2cc(-c3ccccc3)nc3ccccc23)cc1 | 1.64
26 | N#Cc1ccc(C(=O)Nc2ccc(S(=O)(=O)NC3=NCCCCC3)cc2)cc1 | -1.54

Row | SMILES | hERG current change (%, negative = inhibition) at 10uM [%]
27 | Cc1ccc(CSc2sc(C(=O)c3ccccc3)c(N)c2C#N)cc1 | 6.41
28 | CC(=O)N1N=C(c2cccc([N+](=O)[O-])c2)OC1c1ccccc1Cl (stereo not shown) | -25.8
29 | CCC(=NCCc1c(C)[nH]c2ccccc12)C1=C(O)CC(c2ccccc2)CC1=O (stereo not shown) | 6.02
30 | O=C(c1ccco1)N1CCN(C(=O)c2cc(-c3ccccn3)nc3ccccc23)CC1 | -34.8
31 | CN1CCc2c(sc(NC(=O)CS(=O)(=O)c3ccccc3)c2C(N)=O)C1.Cl | -23.4
32 | O=C(NC1CC1)C1CCN(C2CCN(C(=O)/C=C/c3ccc(F)cc3)CC2)CC1 | -62.9
33 | O=C(NC1CCCN(c2ccc(C(F)(F)F)cn2)C1)c1ccnc(Cl)c1 (stereo not shown) | -55.5
34 | CCCC(=O)N(CCN1CCOCC1)c1nc2c(C)cccc2s1.Cl | -7.14
35 | COc1cc(OC)c2c(C)cc(=O)oc2c1C(CCN1CCOCC1)c1ccc(N(C)C)cc1 (stereo not shown) | -28.5
36 | CCCCn1c2c(c(=N)c3c1CCC3)CCC2.I | -2.48
37 | CCCSc1nc2c(c(=O)[nH]c(=O)n2C)n1C | 2.58
38 | CCN(CC(=O)NCc1ccc(Cl)cc1)C(=O)CSc1ccc(F)cc1 | -71.1
39 | Cc1cccc(C)c1NC(=O)CSc1nnnn1C | -1.61
40 | CCc1cccc(NS(=O)(=O)c2c(C)[nH]c(=O)[nH]c2=O)c1 | 20.8
41 | Cc1onc(-c2ccccc2Cl)c1C(=O)Nc1nnc(-c2ccc(Cl)cc2Cl)s1 | 17
42 | Cc1[nH]n(-c2ccc([N+](=O)[O-])cc2)c(=O)c1C=NCCc1c(C)[nH]c2ccccc12 | 1.38
43 | O=C(O)C(Cc1ccc(Cl)cc1)NS(=O)(=O)c1ccc(Cl)cc1 (stereo not shown) | 27.1
44 | N/C(=N\OC(=O)C12CC3CC(CC(C3)C1)C2)c1ccccc1 | -11.1
45 | O=[N+]([O-])c1ccc(C(O)CN2CCN(C/C=C/c3ccccc3)CC2)cc1 (stereo not shown) | -76.9
46 | Cc1nn(-c2ccccc2)c(N2CCCC2)c1/C=N/NC(=O)c1cc(-c2ccccc2)nc2ccccc12 | 13.3
47 | Cc1ccc(-c2noc(CCC(=O)NCCCN3CCN(c4cccc(Cl)c4)CC3)n2)cc1 | 2.45
48 | O=C(COc1ccc(/C=N/NC(=O)c2cc3ccccc3o2)cc1Br)Nc1ccccc1 | 19.3
49 | COCCn1c(SCCOc2ccccc2)nc2ccccc2c1=O | -6.1
50 | Cc1ccc(OC(C)C(=O)N2CC(=O)Nc3ccccc32)c(C)c1 (stereo not shown) | 2.56
51 | COC(=O)c1ccc(C(c2c(N)n(Cc3ccccc3)c(=O)n(C)c2=O)N2CCOCC2)cc1 (stereo not shown) | -57.9
52 | CCCCNC(=O)c1ccc(CS(=O)(=O)c2ccc(OC)cc2)o1 | -7
